From PubChem BioAssay (Tox21)
Where “and” joins values, the source holds several entries; their conditions need not be identical. Equal entries are not always repeated. Inconclusive results are not listed. The source holds several records for some structures; these can differ, active in one and inactive in another. Calls of active or inactive are those of the source. Unless noted, calls follow the shape of the dose curve; as a rule, active = well fitted curve in the direction sought with a large enough effect in the repeat runs; inconclusive = weak or mixed curves; inactive = no such curve, though single readings can be large; an effect the other way counts as inactive or inconclusive.

Tests used:
[1] = qHTS assay to identify small molecule agonists of the peroxisome proliferator-activated receptor delta (PPARd) signaling pathway - cell viability counter screen (AID 743211); also: nearly all actives have a fitted effect of over 55% in size; also: potency is read from the fitted curve at half-maximal effect
In short: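 qHTS cell viability: PPARd-bla HEK293H; 17 h cpd, 37C; CellTiter-Glo, luminescence at 30 min RT.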

[2] = biological target: Peroxisome proliferator-activated receptor delta (Homo sapiens) (UniProt Q03181); assay: qHTS assay to identify small molecule agonists of the peroxisome proliferator-activated receptor delta (PPARd) signaling pathway (AID 743212; calls by dose curve)
Peroxisome proliferator-activated receptor delta (Homo sapiens), sequence (Q03181 whole entry, looked up): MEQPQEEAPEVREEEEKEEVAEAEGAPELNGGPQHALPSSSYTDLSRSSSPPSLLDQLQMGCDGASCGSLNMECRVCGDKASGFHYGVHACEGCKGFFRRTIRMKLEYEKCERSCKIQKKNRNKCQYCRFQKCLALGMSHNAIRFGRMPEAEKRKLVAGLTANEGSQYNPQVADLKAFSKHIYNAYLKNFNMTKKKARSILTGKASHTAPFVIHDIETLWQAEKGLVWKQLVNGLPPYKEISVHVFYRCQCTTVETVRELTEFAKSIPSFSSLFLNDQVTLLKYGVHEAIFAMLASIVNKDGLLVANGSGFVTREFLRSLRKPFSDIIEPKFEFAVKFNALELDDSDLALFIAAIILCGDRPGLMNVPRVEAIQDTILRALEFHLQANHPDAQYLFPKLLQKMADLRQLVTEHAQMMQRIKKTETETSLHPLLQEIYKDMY
In short: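 A PPARd-bla HEK293H line with beta-lactamase under an Upstream Activator Sequence is treated with compounds at 37 C. Substrate loading for 2 h at room temperature precedes the fluorescence measurement.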

[3] = qHTS assay to identify small molecule antagonists of the peroxisome proliferator-activated receptor delta (PPARd) signaling pathway - cell viability counter screen (AID 743213); also: nearly all actives have a fitted effect of over 50% in size; also: potency is read from the fitted curve at half-maximal effect
In short: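 HEK293H cells with the PPARd UAS-bla reporter, co-treated 17 h at 37 C with compounds and L165041 (300 nM final), were lysed with CellTiter-Glo. Luminescence indicated viable cell content.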

[4] = biological target: Peroxisome proliferator-activated receptor delta (Homo sapiens) (UniProt Q03181); assay: qHTS assay to identify small molecule antagonists of the peroxisome proliferator-activated receptor delta (PPARd) signaling pathway (AID 743215; active = well fitted inhibition curve with a large enough effect in the signal ratio in the repeat runs, not every such curve was filed as active; the % refers to the signal ratio;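 also: cells stimulated with agonist L165041 at 300 nM final during compound exposure; series mostly up to about 62 µM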)
In short: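 Antagonist-mode beta-lactamase reporter screen: HEK293H cells with UAS-bla under PPARd control, stimulated by 300 nM L165041 (final) alongside test compound for 17 h at 37 C, then FRET fluorescence after 2 h substrate incubation.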

[5] = biological target: Bile acid receptor (Homo sapiens) (UniProt Q96RI1); assay: qHTS assay to identify small molecule antagonists of the farnesoid-X-receptor (FXR) signaling pathway (AID 743217; active = well fitted inhibition curve with a large enough effect in the signal ratio in the repeat runs, not every such curve was filed as active; the % refers to the signal ratio)
Bile acid receptor (Homo sapiens), sequence (Q96RI1 whole entry, looked up): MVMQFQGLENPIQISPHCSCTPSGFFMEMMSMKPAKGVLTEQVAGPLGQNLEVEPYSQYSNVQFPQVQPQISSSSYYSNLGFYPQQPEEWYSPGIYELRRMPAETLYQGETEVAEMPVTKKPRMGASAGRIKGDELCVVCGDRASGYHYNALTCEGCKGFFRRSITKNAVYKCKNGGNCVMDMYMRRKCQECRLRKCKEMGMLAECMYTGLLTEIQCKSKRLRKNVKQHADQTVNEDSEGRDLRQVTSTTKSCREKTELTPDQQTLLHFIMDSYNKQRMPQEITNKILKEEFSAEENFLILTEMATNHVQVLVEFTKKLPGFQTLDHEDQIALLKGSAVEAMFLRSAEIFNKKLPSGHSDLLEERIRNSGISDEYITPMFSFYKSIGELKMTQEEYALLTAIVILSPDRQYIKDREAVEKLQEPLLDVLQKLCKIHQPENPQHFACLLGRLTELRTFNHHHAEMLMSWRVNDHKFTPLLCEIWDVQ
In short: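 Beta-lactamase reporter under UAS control in HEK 293T cells; compound exposure 16 h at 37 °C in the presence of chenodeoxycholic acid (50 uM final); signal from B/G FRET substrate after 2 h at room temperature.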

[6] = qHTS assay to identify small molecule agonists of the farnesoid-X-receptor (FXR) signaling pathway - cell viability counter screen (AID 743218); also: nearly all actives have a fitted effect of over 45% in size; also: potency is read from the fitted curve at half-maximal effect
In short: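 In GeneBLAzer FXR-UAS-bla HEK 293T cells, compounds act for 16 h at 37 C. Cell viability is then scored in the reporter wells by CellTiter-Glo, 30 min at RT, luminescence.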

[7] = biological target: Bile acid receptor (Homo sapiens) (UniProt Q96RI1); assay: qHTS assay to identify small molecule agonists of the farnesoid-X-receptor (FXR) signaling pathway (AID 743220; active = well fitted activation curve with a large enough effect in the signal ratio in the repeat runs, not every such curve was filed as active; the % refers to the signal ratio)
In short: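 Beta-lactamase reporter under UAS control in GeneBLAzer FXR HEK 293T cells (5000/well) measured with LiveBLAzer FRET substrate after 2 h at room temperature. Compound exposure lasted 16 h at 37C.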

[8] = qHTS assay to identify small molecule antagonists of the farnesoid-X-receptor (FXR) signaling pathway - cell viability counter screen (AID 743221; active = well fitted cell-killing curve with a large enough effect in the repeat runs, not every such curve was filed as active; also: nearly all actives have a fitted effect of over 50% in size)
In short: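 After a 5 h settling period, FXR-bla HEK 293T cells receive compound and chenodeoxycholic acid (50 uM final) and incubate 16 h at 37 C; CellTiter-Glo luminescence, read after 30 min at room temperature, reports cell viability.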

[9] = biological target: Vitamin D3 receptor (Homo sapiens) (UniProt P11473); assay: qHTS assay to identify small molecule agonists of the vitamin D receptor (VDR) signaling pathway (AID 743222; calls by dose curve)
Vitamin D3 receptor (Homo sapiens), sequence (P11473 whole entry, looked up): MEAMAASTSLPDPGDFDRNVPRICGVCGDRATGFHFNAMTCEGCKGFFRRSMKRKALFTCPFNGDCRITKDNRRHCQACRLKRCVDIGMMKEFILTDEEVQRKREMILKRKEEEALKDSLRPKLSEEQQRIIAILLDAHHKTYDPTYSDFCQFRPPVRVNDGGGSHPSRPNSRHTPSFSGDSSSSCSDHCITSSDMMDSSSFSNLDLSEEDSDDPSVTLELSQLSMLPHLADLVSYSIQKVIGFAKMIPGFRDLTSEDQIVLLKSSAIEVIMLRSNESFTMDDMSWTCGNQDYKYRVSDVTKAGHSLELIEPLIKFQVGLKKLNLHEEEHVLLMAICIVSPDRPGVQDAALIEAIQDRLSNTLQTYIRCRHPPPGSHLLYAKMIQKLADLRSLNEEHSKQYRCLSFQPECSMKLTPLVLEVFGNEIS
In short: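 Agonist activity measured in VDR-bla reporter cells. Exposure 16 h, 37C, 5% CO2; detection by B/G FRET substrate, 2 h RT.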

[10] = biological target: Vitamin D3 receptor (Homo sapiens) (UniProt P11473); assay: qHTS assay to identify small molecule antagonists of the vitamin D receptor (VDR) signaling pathway (AID 743223; active = well fitted inhibition curve with a large enough effect in the signal ratio in the repeat runs, not every such curve was filed as active; the % refers to the signal ratio)
In short: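 Reporter line VDR-bla; stimulus 1alpha,25-(OH)2 vitamin D3, 3 nM final; compound co-addition, 16 h 37C/5% CO2; LiveBLAzer B/G substrate 2 h RT; fluorescence intensity.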

Measured: Potency

O=C(Cl)c1c(Cl)c(Cl)c(C(=O)Cl)c(Cl)c1Cl
not listed: [9] | [10]
inactive: all other assays above

CCCCCCCCCCCCOCC1CO1 (configuration not stated)
not listed: [10]
inactive: all other assays above

O=Nc1ccc(O)cc1
not listed: [9] | [10]
inactive: all other assays above

NCc1cccc(CN)c1
inactive: all assays above

Cc1cc(=O)[nH]c(C(C)C)n1
inactive: all assays above

O=S(=O)(O)CCS
not listed: [9] | [10]
inactive: all other assays above

CCc1ccccc1O
not listed: [8]
inactive: all other assays above

C=CC(=O)OCCCCCCCC(C)C
not listed: [8]
inactive: all other assays above

CCC(C)C=O (configuration not stated)
not listed: [8] | [10]
inactive: all other assays above

Cc1ccc(N)c(S(=O)(=O)O)c1
not listed: [10]
inactive: all other assays above

CCCCC(CC)COC(=O)CCCCCCCC(=O)OCC(CC)CCCC (configuration not stated)
not listed: [9] | [10]
inactive: all other assays above

NC(=O)/N=N/C(N)=O
inactive: all assays above

CCCCCCOC(C)=O
inactive and 24.5 µM (active): [6]
not listed: [10]
inactive: all other assays above

O=C(c1ccc(O)cc1)c1ccc(O)cc1O
not listed: [9] | [10]
inactive: all other assays above

O=C(O)c1ccc([N+](=O)[O-])cc1
inactive: all assays above

O=c1c(-c2ccc(O)cc2)coc2cc(O)ccc12
inactive: [1] | [2] | [3] | [4] | [6] | [7]

CC(C)Cc1ccccc1
inactive: [1] | [2] | [3] | [4] | [6] | [8]

CCCCNC(N)=O
inactive: all assays above

O=S(=O)(O)c1cc(S(=O)(=O)O)c2c(N=Nc3ccccc3)c(O)ccc2c1
inactive: all assays above

OCC1CCCO1 (configuration not stated)
inactive: all assays above

Clc1ccc(Cl)c(Cl)c1Cl
inactive: all assays above

CCCCCCCCCCCCN
inactive and 43.6 µM (active): [6]
inactive and 19.5 µM (active): [1]
inactive and 49 µM (active): [3]
inactive: [2] | [4]

CC1CC(OC(=O)c2ccccc2O)CC(C)(C)C1 (configuration not stated)
inactive: [1] | [2] | [3] | [4] | [6]

CCCCOCCO
inactive: all assays above

C=C(C)C(=O)OCCC[Si](OC)(OC)OC
inactive: [1] | [2] | [3] | [4] | [6] | [8]

Oc1ccc(OCc2ccccc2)cc1
inactive: all assays above

O=C(c1cc(O)c(O)c(O)c1)c1ccc(O)c(O)c1O
inactive: all assays above

C=C(C)C(=O)OCC(CC)(COC(=O)C(=C)C)COC(=O)C(=C)C
not listed: [9] | [10]
inactive: all other assays above

CC(C)(C)C(=O)C1C(=O)c2ccccc2C1=O
not listed: [5]
inactive: all other assays above

CCOC(=O)[C@H](CCc1ccccc1)N[C@@H](C)C(=O)N1Cc2ccccc2C[C@H]1C(=O)O
inactive: all assays above

CCCCCC/C=C/CCCCCCCC(=O)O
not listed: [9]
inactive: all other assays above

CNC[C@H](O)[C@@H](O)[C@H](O)[C@H](O)CO
inactive: all assays above

Clc1cc(Cl)c(Cl)cc1Cl
inactive: [1] | [2] | [3] | [4] | [6]

CCCCOCCOCCOC(=O)CCCCC(=O)OCCOCCOCCCC
inactive: all assays above

c1ccc2ccccc2c1
inactive: all assays above
